Screening data: PubChem BioAssay, National Center for Advancing Translational Sciences (NCATS)
FMDV inh – antivirals against foot and mouth disease virus. FMDV antiviral cell-based qHTS. Potency, µM (series often up to 57.9 µM), for the others: top-dose activity change, negative = inhibition, hits mostly inhibitors. hit rate 1.2% among 410,000. AID 1159524; calls by dose curve; tested in HEK293T cells; further: read-out not given here; potency means the concentration at half of the fitted maximal effect; nearly all actives have a fitted effect of over 45% in size
Lassa entry inh – Lassa virus entry inhibition; Lassa virus pseudotype entry inhibition, cell reporter; Potency, µM (highest dose often 37.9 µM), for inactives: top-dose activity change, negative = inhibition, actives largely listed as inhibitors; hit rate 1.2% among 300,000; AID 540256; calls by dose curve; tested in HEK293 cells; further: potency means the concentration at half of the fitted maximal effect; nearly all actives have a fitted effect of over 50% in size
MARV entry inh – inhibitors of Marburg virus binding or cell entry; hit rate 1.8% among 300,000; Marburg virus pseudotyped entry inhibition, cell reporter; Potency, µM (doses to about 37.8 µM), for inactives: at the highest dose activity change, negative = inhibition, usual class: inhibitors; calls by dose curve; tested in HEK293 cells; further: potency means the concentration at half of the fitted maximal effect
VACV Venus inh – inhibitors of vaccinia virus (Venus reporter); Vaccinia virus Venus reporter expression, fluorescence; AID 720580; Potency, µM (highest dose often 36.5 µM), for inactives: top-dose activity change, negative = inhibition, most hits filed as inhibitors; hit rate 0.46% among 330,000; calls by dose curve; tested in A549 cells; further: potency means the concentration at half of the fitted maximal effect; nearly all actives have a fitted effect of over 30% in size
HCMV antiviral – human cytomegalovirus inhibition. activity change, negative = inhibition, % at 57.5 µM. HFF cells, HCMV-luciferase reporter, 72 h; active compounds read low. hit rate 4.5% among 410,000; in the data active means activity change below about -60%; inconclusive means no clear call, values can overlap the other calls; inactive means above about -39%
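Cell-based, HFFs, 1000 cells/well, 16 h 37C; cpds in DMSO + HCMV-luc, MOI 1 PFU/cell; 72 h 37C; OneGlo luminescence after 5 min RT; norm. to buffer vs Salinomycin 10uM.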
VACV mCherry inh – inhibitors of vaccinia virus infection (mCherry reporter signal). Vaccinia virus mCherry reporter infection, fluorescence. Potency, µM (doses to about 36.5 µM), for the others: at the top dose activity change, negative = inhibition, usual class: inhibitors. hit rate 0.63% among 310,000; calls by dose curve; tested in A549 cells; further: potency means the concentration at half of the fitted maximal effect; nearly all actives have a fitted effect of over 35% in size
* marks the source's active call; other numbers are inactive results; i = inactive; ? = inconclusive; . = no result given; [ ] = remark or other dose. In the library only some 6.5% were active in any assay of this set; here they are far more common. On the % scale 0 is the no-effect control and ±100 the full control effect.

SMILES	FMDV inh	Lassa entry inh	MARV entry inh	VACV Venus inh	HCMV antiviral	VACV mCherry inh
CC(=O)c1cccc(NC(=O)C2Cc3c(-c4cccc(C(C)=O)c4)ccnc3O2)c1 (stereo unspecified)	22.4µM*	.	.	-3.0%	?	2.1%
C=C[C@]1(C)C=C2C(=O)[C@@]3(O)OC(=O)[C@@]4(CCCC(C)(C)[C@H]34)[C@@]2(O)CC1	2.82µM*	.	.	10µM*	-101.3*	8.91µM*
CC(C)(NS(=O)(=O)OCC(Cl)(Cl)Cl)c1ccccc1	11.1%	.	.	?	?	?
O=C(NNC(=O)C(c1ccccc1)c1ccccc1)c1ccccn1	?	?	4.61µM*	?	-97.3*	?
Cc1c(C#N)c(NC(=O)CCl)n(Cc2ccccc2)c1C	11.2µM*	?	?	?	?	?
Cc1ccc(NC(=O)CSC2=C(C#N)C(c3ccc4c(c3)OCO4)CC(=O)N2)cc1C (stereo unspecified)	-28.6%	4.4%	-6.3%	.	?	.
Cc1ccc(S(=O)(=O)CCC(=O)N2CCN(c3ccc(Cl)cc3)CC2)cc1	?	-26.6%	-12.5%	.	-70.1*	.
CC1(C)Cc2nc3oc4c(N(CCO)Cc5ccccc5)ncnc4c3cc2CO1	31.6µM*	?	-0.3%	.	?	.
Cc1nc2c(ccc3nc(NC(=O)c4ccc5c(c4)OCCO5)sc32)s1	.	-23.5%	?	-23.5%	-82.5*	-7.5%
Nc1c(C(O)(C(F)(F)F)C(F)(F)F)cc(C(O)(C(F)(F)F)C(F)(F)F)c2ccccc12	?	22.4µM*	11.2µM*	?	.	11.2µM*
CCOc1ccc(/C=N/NC(=O)c2[nH]ncc2Br)c(O)c1	-39.1%	1.83µM*	6.51µM*	?	-101.3*	1.26µM*
CCOc1cc(C(=O)Nc2ccc(-c3nnc4n3CCCCC4)cc2)cc(OCC)c1OCC	-24.6%	-5.4%[46.1 µM]	.	-5.3%	-6.0	-6.2%
COc1cc(OC)c(/C=C/c2cc3c4ccccc4ccc3[n+](C)c2)c(OC)c1	.	.	.	-15.5%	.	-22.7%
CN1CCN(C2=Cc3ccccc3Sc3cc(F)ccc32)CC1	-22.3%	-9.6%	?	?	24.6	?
COC(=O)c1ccccc1NC1=C/C(=N\S(=O)(=O)c2cccs2)c2ccccc2C1=O	2.51µM*	4.47µM*	3.66µM*	?	-29.7	?
COc1ccccc1N(C(=O)c1snc(C(N)=O)c1N)C(C(=O)NCc1ccccc1)c1ccc(O)cc1 (stereo unspecified)	-9.1%	4.47µM*	-21.3%[46.1 µM]	3.7%	40.1	-14.1%
Cn1nccc1C(=O)NCC1CCC2(CCN(Cc3cccc4ncccc34)CC2)O1 (stereo unspecified)	-5.5%	.	.	1.4%	.	-4.2%
COc1cc(=O)n2c(c1C(=O)NCc1ccc3c(c1)OCO3)CCN(C(=O)c1ccc(C)cc1)CC2	10.3%	.	.	0.0%	.	i
O=C(Nc1ccc(N2CCC(N3CCCCC3)CC2)c(C(=O)O)c1)c1ccccc1	-18.9%	-1.8%[46.1 µM]	.	-2.1%	12.5	-4.1%
COc1ccc2cc(C(=O)/C=C/c3cc(OC)c(O)c(OC)c3)ccc2c1	20.5%	?	?	321.2%	-33.4	?
Cc1ccc(O)c(/C=N/NC(=O)c2[nH]ncc2Br)c1	41.3%	?	?	-13.6%	47.2	-12.6%
CCCCN1C(=O)C(CC(=O)NC2CCCC2)CC(C(=O)N2CCOCC2)=C1C (stereo unspecified)	39.8µM*	.	.	-6.5%	11.1	-6.0%
CC(=O)N1CCc2c(sc(NC(=O)CSc3ccc(F)cc3)c2-c2nc3ccccc3s2)C1	0.0%	-9.4%[46.1 µM]	.	-1.2%[7.34 µM]	-96.2*	-4.5%[7.34 µM]
O=c1cc(C(F)(F)F)[nH]c2ccc(C(F)(F)F)cc12	?	?	?	?	-97.4*	-28.2%
O=C(CSc1nc(Nc2ccccc2)nc(N2CCOCC2)n1)Nc1ccc(Br)cc1F	0.0%	.	.	.	-4.1	.
SMILES	FMDV inh	Lassa entry inh	MARV entry inh	VACV Venus inh	HCMV antiviral	VACV mCherry inh
O=C(O)CCSc1nnc(-c2ccc3c(c2)OCO3)o1	-15.3%	?	?	-10.0%	-75.4*	-18.2%
COC(=O)C1=C(C)N(Cc2ccc(C(F)(F)F)cc2)C(=NCc2ccccc2)NC1c1cccc(Cl)c1 (stereo unspecified)	.	.	.	.	-100.5*	.
CCSc1nc(COC(=O)NC)c(COC(=O)NC)n1C	-13.6%	-18.4%	?	-12.3%	-4.1	-17.0%
COC(=O)[C@@H]1CCCN1Cc1ccc2c(c1)CN(Cc1cc(OC)c3c(c1)OCO3)CCO2	-9.2%	.	.	-7.5%	.	-8.7%
O=C(/C=C/c1cccs1)N1CCCCC1	36.3%	6.7%[46.1 µM]	?	-6.2%	-15.9	-18.4%
CN1CCN(c2ccc(Nc3nccc4[nH]c(-c5cccnc5)cc34)cc2)CC1	.	.	.	.	42.2	.
COC(=O)c1ccc(COc2ccccc2/C=C(\C#N)C(=O)Nc2ccccc2C)cc1	19.1%	?	-0.5%	-9.2%	35.0	-13.8%
CC(=O)Nc1ccc(NC(=O)C2Cc3c(-c4cccc(F)c4)ccnc3O2)cc1 (stereo unspecified)	-2.2%	.	.	-9.4%	-20.7	22.0%
COc1ccc(/C=C/C=N/NC(=O)COc2ccc(OC)cc2)cc1	28.0%	0.794µM*	-0.3%	-18.0%	-0.8	i
Oc1cccc2c(NC(=S)Nc3ccc(SC(F)F)cc3)cccc12	12.6µM*	-11.9%	-30.4%	.	40.2	.
O=C(NC1CCCCC1)C(c1ccc2ncccc2c1)N(Cc1ccccc1)C(=O)c1cccs1 (stereo unspecified)	.	-14.6%	5.8µM*	-23.1%	-61.7*	-0.1%
O=[N+]([O-])c1ccc(N2CCCCC2)cn1	34.6%	.	.	.	4.7	.
CC(=O)OC[C@H]1O[C@H](CCON=C(C)CCC(=O)OC[C@H]2O[C@H](C#Cc3ccccc3)C=C[C@H]2Oc2ccc(C)cc2)C=C[C@H]1OC(C)=O	.	.	21.3%[14.2 µM]	.	.	.
Cc1ccc2[nH]c3c(N4CCCCCC4)ncnc3c2c1	.	.	1.4%	.	.	.
c1ccc2c(c1)sc[n+]2CCC1CCCCC1	.	.	.	-5.9%	.	-7.2%
O=c1cc(-c2ccccc2)[nH]c2ccccc12	-11.6%	-5.6%	?	?	-76.3*	?
C/C(=N\NC(=O)c1cc(C2CC2)nc2ccccc12)c1ccc(O)cc1O	3.7%	?	?	-24.4%	-60.6*	?
N=c1c2c(-c3ccccc3)c(-c3ccccc3)n(Cc3ccco3)c2ncn1CCN1CCOCC1	-1.7%	?	10.3µM*	.	-32.8	.
CCc1c(C)sc2c1CCN(Cc1ccccc1F)C2c1ccccc1 (stereo unspecified)	?	?	.	-15.0%	-105.1*	-17.4%
COc1cccc(NC(=O)CN(C)C(=O)c2ccccc2OCC(=O)Nc2cccc(C(F)(F)F)c2)c1	?	-5.5%	-28.6%	-21.5%	-37.2	-9.2%
Cc1ccc(CNCC(O)(c2ccccc2)c2ccc(Cl)cc2)cc1 (stereo unspecified)	-19.4%	-15.3%[46.1 µM]	10µM*	-22.5%	0.1	-5.3%
Cc1ccc(N2C(=O)C(CC(=O)Nc3cccc(F)c3)N(CCc3ccccc3F)C2=O)cc1 (stereo unspecified)	37.6%	-11.9%[46.1 µM]	?	-3.8%	23.1	-21.9%
COc1ccc(-n2c(CNC(=O)c3ccc(OC)cc3OC)nnc2SC)cc1	7.6%	.	.	-1.2%	.	-7.0%
CCOc1ccc(S(=O)(=O)Nc2nc3ccccc3nc2Cl)cc1	-15.4%	.	.	.	-33.5	.
CS(=O)(=O)N1CCc2cc(C(=O)Nc3cccc(F)c3)ccc21	19.1%	5.6%[46.1 µM]	?	-7.1%	67.4	2.9%
CCOC(=O)N1CCC(NC(=O)c2ccc3c(Cl)c4c(nc3c2)CCCC4)CC1	?	?	?	?	-40.0	?
Oc1ccc2c3c1OC1c4oc5ccccc5c4C[C@@]4(O)[C@@H](C2)N(CC2CC2)CC[C@]314 (stereo partly specified)	-2.0%	.	.	-11.8%	-61.4*	i
Cc1ccc2[nH]cc(C(O)c3c[nH]c4ccc(C)cc34)c2c1	.	.	.	-13.8%	.	-12.7%
COc1ccc(N(CC(=O)NC(C)c2ccccc2)S(=O)(=O)c2ccc(C)cc2)cc1 (stereo unspecified)	10.8%	-20.0%	-19.5%[46.1 µM]	?	-1.9	?
